# Source: the supplement of paper PMC3334620
# Over roughly 33,000 sequences, “E-score (-0.5 to 0.5)” has its median near -0.016; the highest 2% begin near 0.32. The entries come from a sample that favours the highest values as a whole.
# Target: T1, Stp1 (UniProt B3LFK1)
# T1 sequence: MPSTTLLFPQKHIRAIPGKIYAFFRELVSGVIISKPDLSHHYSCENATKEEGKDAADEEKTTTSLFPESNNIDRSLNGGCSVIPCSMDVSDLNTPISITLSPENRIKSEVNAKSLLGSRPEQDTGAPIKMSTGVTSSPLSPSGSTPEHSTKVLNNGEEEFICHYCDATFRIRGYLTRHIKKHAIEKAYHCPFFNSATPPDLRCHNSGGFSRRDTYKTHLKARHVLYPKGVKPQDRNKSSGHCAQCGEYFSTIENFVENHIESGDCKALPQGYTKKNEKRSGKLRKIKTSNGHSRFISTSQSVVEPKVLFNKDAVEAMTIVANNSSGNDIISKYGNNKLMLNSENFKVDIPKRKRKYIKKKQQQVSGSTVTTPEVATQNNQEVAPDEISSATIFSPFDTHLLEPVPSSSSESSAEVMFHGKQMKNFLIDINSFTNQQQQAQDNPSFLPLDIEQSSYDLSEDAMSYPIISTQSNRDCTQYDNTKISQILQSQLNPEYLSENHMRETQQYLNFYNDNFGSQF
# Experiment: PBM E-score (8-mer binding enrichment) (E-score (-0.5 to 0.5)); higher = stronger / more preferred TF binding
# Details: protein concentration: 200 nM; construct: GST-full length
# Procedure: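 Universal 'all 10-mer' protein binding microarrays (Agilent AMADID 015681) probed with GST-tagged S. cerevisiae TFs (full-length or DBD) made by in vitro transcription/translation (PURExpress), about 100-200 nM. Bound TF was detected with fluorescent anti-GST. Each ungapped 8-mer (which stands for itself and its reverse complement) is scored by the PBM enrichment score (E-score), a modified Wilcoxon-Mann-Whitney statistic from -0.5 to +0.5, computed with the Universal PBM Analysis Suite. Scale: above 0.35 generally sequence-specific binding.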
row,Sequence,PBM E-score
1,ATGCCGAA,0.311
2,CACGGCAA,0.469
3,GTCGCAAC,-0.0752
4,ACCCGTGC,0.237
5,CGGCATTA,0.436
6,CACGCGGA,0.294
7,CGCCTCTC,0.0325
8,AGTGAACC,0.00324
9,AAGGCAGT,0.103
10,CGCGGTAG,0.0224
11,ACGGCTCG,0.444
12,AACTGCCT,0.0172
13,ATATGCCG,0.347
14,CAACCTGG,-0.101
15,ATTGCGCA,-0.0299
16,CCCGCGCG,0.328
17,ATACGCCA,0.0267
18,CACCTGCC,0.055
19,CCTACCTA,-0.0899
20,CTCGGCTC,0.029
21,CCGTGCAG,0.315
22,CCTCGGCA,0.282
23,CCCCGCCC,0.139
24,GCGCCCCA,0.353
25,CCGGCGCA,0.121

row,Sequence,PBM E-score
1,ATGATGCC,0.337
2,AGCGGGGC,0.0451
3,CGGCCGCA,0.325
4,ATACCGTA,0.133
5,ACCTTTCG,-0.121
6,ATACACTG,0.0725
7,AACAGTGT,-0.102
8,GTGCTGCA,0.0505
9,GAGACGTA,-0.074
10,GCCGGCGA,-0.00476
11,GCACGAAC,0.101
12,CACGCCTC,0.205
13,AATATACG,0.017
14,CCTTGCGC,0.138
15,GCCTCACA,0.263
16,ACGTAGAT,-0.0617
17,ACGGCTTG,0.335
18,ATGCCTCA,0.279
19,CGGACGTC,-0.00174
20,AACTGTCA,-0.0285
21,AGAGGCAA,0.0357
22,CGACGGCG,0.353
23,AACGGGGA,-0.0385
24,CGGCATGA,0.346
25,CCCGTCCA,-0.00501

row,Sequence,PBM E-score
1,AACGGCAA,0.432
2,ACGGCTAT,0.349
3,ACCGAAAT,0.0238
4,CCGTGGCA,0.357
5,AGCGCGGA,0.0636
6,GGGAGGCA,0.00612
7,TGATTCCA,-0.0134
8,CCGCATTC,0.105
9,GACGCTCA,-0.136
10,ACGGCATA,0.45
11,TAGCCGGA,-0.0486
12,AAAGCACT,-0.0405
13,CCGGCACA,0.106
14,AAGCCGAG,-0.0198
15,AGAGAGAA,-0.198
16,AAAGGACC,0.0732
17,AATTTGGG,-0.0818
18,AACCAGTT,0.143
19,GCAACGGA,0.228
20,GCGCTGCA,0.232
21,GCGAGGCA,0.439
22,CCAACTAG,-0.0642
23,ATTACGGA,0.0935
24,GGCCCCCA,-0.406
25,CGATAAGA,0.0597

row,Sequence,PBM E-score
1,CAACGGCG,0.429
2,ATGCGCCC,0.158
3,GAAAAGAA,0.0978
4,CCGGCTCA,0.0597
5,AGACGGCG,0.463
6,AATACGGG,-0.0327
7,GACGGGAC,-0.203
8,GCGCCACA,0.334
9,AGGCTAAG,-0.0187
10,CATGTAGG,-0.00116
11,CGCGAGGC,0.421
12,CTCCCTGC,-0.293
13,ATATATAT,0.303
14,ATAGCAGC,-0.187
15,CGCCGTGA,0.376
16,AGGGCACA,0.334
17,CGCCGAAG,0.13
18,CACACGGC,0.471
19,ATTGCCGC,0.418
20,CGCATCGA,0.0903
21,ATGCCCTA,0.168
22,ACCCCGCT,-0.174
23,CAAGCTAC,-0.171
24,AGCGGCCT,0.0372
25,CAGCCTTC,-0.091

row,Sequence,PBM E-score
1,AGCAACCC,-0.306
2,AATGCCAC,0.293
3,TACACACA,0.202
4,GAAAGGCC,0.272
5,AGTAGTGA,-0.0104
6,CAAGCGGG,-0.168
7,CACCACGA,-0.0238
8,CCGTATCG,0.215
9,AGATGCCC,0.06
10,CAAACTTG,-0.0331
11,CTGGCGCC,0.314
12,CGTCTTAC,-0.0611
13,CACACGGG,0.235
14,CAGACCCC,-0.381
15,TATTGAGA,0.0944
16,CGTGCCTC,0.398
17,GGTATCCA,0.0649
18,AGAGAGTC,-0.173
19,TGCGGCAA,0.412
20,CGGTAAGA,0.0116
21,TGACGGCA,0.175
22,AGGCATGC,0.144
23,CACGCACG,0.203
24,CTCGAAAC,0.113
25,CGATGCCA,0.105

row,Sequence,PBM E-score
1,GGCCACAC,0.0354
2,ATTACGGG,-0.199
3,GTGCCGCA,0.483
4,CACTAAAA,0.123
5,CGCCGAAC,0.347
6,GCCGCCTA,0.185
7,CAACGCCA,0.0795
8,CGAACGGA,0.207
9,ACGGCCCT,0.275
10,ATGCGAAC,-0.103
11,ACGGGGGC,-0.325
12,CTACCCCA,-0.114
13,CATGCCCA,-0.249
14,CGCATTAC,-0.0452
15,AACGGGGC,0.186
16,CTGTGCGA,-0.0295
17,CAGGGCGG,-0.116
18,AAACGGTG,0.1
19,GATGCGCC,0.194
20,AGGCGTTC,0.0316
21,CCGTTTAC,0.235
22,GGACTGCA,-0.229
23,GCAGCGCA,-0.103
24,TCGGCAAA,0.0291
25,GAGGCCGC,0.095

row,Sequence,PBM E-score
1,CTCTGGTA,-0.177
2,CGGAGCCG,0.302
3,ATAATGCC,0.325
4,CCACACGG,0.385
5,TCGTGCAA,0.288
6,CCTGCCCA,-0.259
7,GATCTTCA,-0.025
8,ACCGTACC,-0.0289
9,CCCGTGTA,0.0889
10,ATGCCGAG,0.31
11,GAACGTAA,0.0655
12,AATTTGCA,-0.0371
13,GCACGTGC,0.352
14,CGGCATTC,0.441
15,AAGGCGCT,0.396
16,GGCACTAA,0.392
17,CCACGCGG,0.18
18,ACTGGACG,-0.112
19,ACCGTAAC,0.0376
20,CAGACGGG,-0.242
21,ATGTGCCG,0.377
22,ACTGCGGC,0.381
23,AGTCAAGA,-0.0455
